Most compounds without a hit are left out; they make up all but 2.9% or so of the library.
Mtb FBA inh: Mtb fructose-bisphosphate aldolase inhibition; P9WQA3; purified M. tuberculosis FBA, fluorescence read-out; inhibition, % at 1 µM; hit rate 2.3% among 360,000; AID 588726
Target sequence (P9WQA3 whole entry, looked up): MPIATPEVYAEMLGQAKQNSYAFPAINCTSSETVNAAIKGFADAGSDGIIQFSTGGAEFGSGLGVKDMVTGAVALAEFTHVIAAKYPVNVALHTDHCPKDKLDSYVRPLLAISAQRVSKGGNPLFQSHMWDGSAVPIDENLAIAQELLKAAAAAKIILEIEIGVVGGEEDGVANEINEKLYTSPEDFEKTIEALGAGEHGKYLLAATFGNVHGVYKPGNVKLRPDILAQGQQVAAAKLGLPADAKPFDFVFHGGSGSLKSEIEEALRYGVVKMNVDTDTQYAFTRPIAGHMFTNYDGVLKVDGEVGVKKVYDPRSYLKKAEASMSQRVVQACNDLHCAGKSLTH
GDH-TPI counter-1: GDH-TPI coupled enzyme inhibition counter-screen | GDH-TPI coupled enzyme counterscreen, NADH absorbance | inhibition, % at 4.8 µM | hit rate 1.2% among 360,000; in the data active means inhibition above about 30%
Mtb BioA inh: BioA (M. tuberculosis) enzyme inhibition | purified M. tuberculosis BioA enzyme, plate reader | inhibition, % at 9.99 µM | hit rate 0.096% among 360,000 | AID 602481; in the data active means inhibition above about 40%
Mtb hypoxia rep: inhibitors of hypoxia-regulated fluorescent reporter in Mycobacterium tuberculosis; M. tuberculosis hypoxia-regulated fluorescent reporter, fluorescence; hit rate 0.1% among 300,000; AID 1159583; fluorescence inhibition, % (concentration not given with the values); in the data active means fluorescence inhibition mostly above about 23%, no sharp cut-off; inactive means mostly below about 17%
FadD28 FP inh: inhibitors of Mycobacterium tuberculosis FadD28 bisubstrate binding; FadD28 bisubstrate probe binding, fluorescence polarization; inhibition, % at 12.5 µM; hit rate 0.22% among 360,000; in the data active means inhibition above about 8.5%, passing the limit was not always enough
Mtb FBA inh conf: Mtb FBA inhibition, confirmed; inhibition, % at 1 µM; purified M. tuberculosis FBA, fluorescence read-out; AID 651616; shares compounds with Mtb FBA inh; hit rate 78% among 5,600
GDH-TPI counter-2: inhibits GDH-TPI coupling enzymes, flagging Mtb FBA hits. shares compounds with Mtb FBA inh. inhibition, % at 1 µM. GDH-TPI coupled enzyme counterscreen, fluorescence. hit rate 81% among 5,600; in the data active means inhibition above about 10%
Large screens that a line does not name were inactive (follow-up assays come after a bar, where shown). Unless noted, no stated cut-off is given here; in the data, active means inhibition above about 27%; inactive means the rest.

C[C@@H]1CCCCO[C@H](CN(C)S(=O)(=O)c2ccc(Cl)cc2)[C@@H](C)CN([C@H](C)CO)C(=O)c2cc(NC(=O)CCC(F)(F)F)ccc2O1	none (no result: Mtb FBA inh, GDH-TPI counter-1, Mtb hypoxia rep, FadD28 FP inh)
Cn1ccc2c(-c3ccc(CO)cc3)cc3c(c21)C1CCC3C1 (stereo not given)	Mtb FBA inh 81.5 (no result: GDH-TPI counter-1, Mtb hypoxia rep) | Mtb FBA inh conf active | GDH-TPI counter-2 active
O=C(c1ccc2nc3ccccc3c(=O)n2c1)N1CCN(Cc2ccc3c(c2)OCO3)CC1	Mtb FBA inh 69.2 | Mtb FBA inh conf inactive | GDH-TPI counter-2 inactive
C[C@H](CO)N1C[C@H](C)[C@H](CN(C)C(=O)Nc2ccc(C(F)(F)F)cc2)Oc2ccc(NC(=O)NC3CCCCC3)cc2CC1=O	none (no result: Mtb FBA inh, GDH-TPI counter-1, Mtb hypoxia rep, FadD28 FP inh)
O=C(Nc1ccccc1)Nc1cccc(-c2cn3cccnc3n2)c1	none
C=CCn1c(SCC(=O)NC2CCCCC2)nnc1-c1sc(N)nc1C	Mtb FBA inh 30 (no result: Mtb hypoxia rep) | Mtb FBA inh conf 114 | GDH-TPI counter-2 96
CCc1nc(NCC(C)C)c(C#N)c2c1COC(C)(C)C2	none
CCc1c(C)c(C#N)c2nc3ccccc3n2c1NCCN(C)C	none (no result: Mtb BioA inh)
Cc1nnc(NC(=O)c2ccco2)s1	none
CC(C)c1nc(Cl)c(C#N)c2c1COC(C)(C)C2	none (no result: Mtb BioA inh)
Cc1[nH]c(C(=O)N/N=C/c2ccc(N(C)C)cc2)c(C)c1C(=O)N/N=C/c1ccc(N(C)C)cc1	Mtb FBA inh 27.6, GDH-TPI counter-1 45.5 (no result: Mtb BioA inh, Mtb hypoxia rep) | Mtb FBA inh conf 59.9 | GDH-TPI counter-2 43.8
CN(C)c1ccc(/C=N\NC(=O)CC#N)cc1	Mtb FBA inh 29.5, GDH-TPI counter-1 35.0 (no result: Mtb BioA inh, Mtb hypoxia rep) | Mtb FBA inh conf inactive | GDH-TPI counter-2 inactive
O=C1Nc2ccc(S(=O)(=O)NCC3CCCO3)c3cccc1c23 (stereo not given)	Mtb FBA inh 49.6 (no result: Mtb BioA inh) | Mtb FBA inh conf 46.6 | GDH-TPI counter-2 30.5
O=C(c1ccc2nc3ccc(Cl)cc3c(=O)n2c1)N1CCOCC1	Mtb FBA inh 92.9 | Mtb FBA inh conf active | GDH-TPI counter-2 active
Nc1nc2ccccc2cc1-c1cccs1	Mtb FBA inh 69 | Mtb FBA inh conf 76 | GDH-TPI counter-2 62
C[C@@H]1CN([C@H](C)CO)C(=O)c2cc(NS(C)(=O)=O)ccc2O[C@@H]1CN(C)C(=O)Nc1ccc(C(F)(F)F)cc1	none (no result: Mtb FBA inh, GDH-TPI counter-1, Mtb hypoxia rep, FadD28 FP inh)
COc1ccc(NC(=O)Nc2ccc3c(c2)CC(=O)N([C@@H](C)CO)C[C@@H](C)[C@H](CN(C)CC2CCCCC2)O3)cc1	none (no result: Mtb FBA inh, GDH-TPI counter-1, Mtb hypoxia rep, FadD28 FP inh)
CO[C@@H]1CN(C)C(=O)c2ccc(NC(C)=O)cc2OC[C@H](C)N(C(=O)c2ccc(F)cc2)C[C@@H]1C	none (no result: Mtb FBA inh, GDH-TPI counter-1, Mtb hypoxia rep, FadD28 FP inh)
O=C(NN=Cc1ccc(Cl)c(Cl)c1)c1ccc2nc[nH]c2c1	none (no result: Mtb FBA inh, GDH-TPI counter-1, Mtb BioA inh, FadD28 FP inh)
COc1cccc(-c2c(C(=O)O)cc(O)c3ccc(OC)cc23)c1	Mtb FBA inh 34.1 | Mtb FBA inh conf inactive | GDH-TPI counter-2 inactive
COc1cc2[nH]c3c(N4CCN(c5ccccn5)CC4)ncnc3c2cc1OC	Mtb FBA inh 28.6, FadD28 FP inh 9.1 | Mtb FBA inh conf inactive | GDH-TPI counter-2 inactive
Cc1noc(C)c1NC(=O)N(C)C[C@@H]1Oc2ccc(NC(=O)CCC(F)(F)F)cc2CC(=O)N([C@H](C)CO)C[C@H]1C	none (no result: Mtb FBA inh, GDH-TPI counter-1, Mtb hypoxia rep, FadD28 FP inh)
Cn1cnc(S(=O)(=O)N2C[C@@H](O)COC[C@@H]3O[C@@H](CC(=O)NC4CCCC4)CC[C@H]32)c1	none (no result: Mtb FBA inh, GDH-TPI counter-1, Mtb hypoxia rep, FadD28 FP inh)
CS(=O)(=O)c1ccc(Cl)c(C(=O)NC2CCSc3ccccc32)c1 (stereo not given)	Mtb FBA inh 63.8 | Mtb FBA inh conf inactive | GDH-TPI counter-2 inactive
Cc1ccc(S(=O)(=O)N(C)C[C@H]2OCCCC[C@@H](C)Oc3ccc(NS(=O)(=O)c4ccc(F)cc4)cc3C(=O)N([C@@H](C)CO)C[C@H]2C)cc1	none (no result: Mtb FBA inh, GDH-TPI counter-1, Mtb hypoxia rep, FadD28 FP inh)
COc1cc(-c2nc(C(=O)NCC3CCCO3)cc3c2[nH]c2ccccc23)cc(OC)c1OC (stereo not given)	Mtb FBA inh 38.1 (no result: Mtb hypoxia rep) | Mtb FBA inh conf 59.6 | GDH-TPI counter-2 50.4
COc1ccccc1-c1nc(C(=O)NCC2CCCO2)cc2c1[nH]c1ccccc12 (stereo not given)	none (no result: Mtb hypoxia rep)
COc1cccc(-c2nn(-c3ccc(C)cc3)cc2C(=O)NCC2CCCO2)c1 (stereo not given)	none
CCN(CC)C(=O)CN1C(=O)C2(NC(=O)c3ccccc3N2)c2ccccc21 (stereo not given)	none (no result: Mtb hypoxia rep)
C[C@@H]1CN([C@@H](C)CO)C(=O)c2cc(C#C[C@@H](C)O)cnc2O[C@H]1CN(C)C(=O)Cc1ccncc1	none (no result: Mtb FBA inh, GDH-TPI counter-1, Mtb hypoxia rep, FadD28 FP inh)
CC(=O)N1CC2(NC(=O)c3ccccc3N2)c2ccccc21 (stereo not given)	Mtb FBA inh 80 | Mtb FBA inh conf active | GDH-TPI counter-2 188
Cc1ccc(-c2nnc(NC(=O)c3ccco3)s2)cc1	none
